# Screening data: PubChem, The Scripps Research Institute Molecular Screening Center
# TTR transcr act: TTR transcription activation, primary screen | 92,000 compounds, 1.3% hits | activation, % at 16.7 µM | AID 1117267 | SH-SY5Y TTR promoter Gaussia luciferase, luminescence; 100% = recombinant luciferase protein wells;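 active means activation above the mean of all tested compounds plus 3 SD, cut at about 9.5% in these data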;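 further: cells exposed to compounds for one day before reading; 0% = median of all test compound wells on the plate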
# HuH7 TTR inh: HuH7 TTR transcription inhibition, counter-screen | shares compounds with TTR transcr act | HuH7 TTR promoter-Gaussia luciferase reporter, luminescence | inhibition, % at 16.7 µM | 1,100 compounds, 4% hits;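 active means average inhibition above the solvent-only control wells' mean plus 3 SD, cut at about 15% in these data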;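 further: 0% = cells with DMSO only and 100% = cells with inhibitor control FD; inhibitors lower well luminescence so higher value means more inhibition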
# TTR up confirm: confirmation of human transthyretin transcription activators; shares compounds with TTR transcr act; SHSY5Y TTR promoter Gaussia luciferase, luminescence; 100% = purified Lucia enzyme wells, no cells; activation, % at 16.7 µM; 1,100 tested, under 10 active; AID 1117280;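 active means mean activation above a set limit taken from the earlier primary screen, cut at about 11% in these data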;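 further: 0% = DMSO-treated cells and 100% = recombinant Lucia luciferase without cells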
# * marks the source's active call; other numbers are inactive results. The entries come from a sample that favours hits as a whole.
SMILES,TTR transcr act,others
O=C(C[C@H]1C[C@@H]2c3cc(NC(=O)c4ccc5c(c4)OCO5)ccc3O[C@@H]2[C@H](CO)O1)NCc1cc(F)ccc1F,17*,HuH7 TTR inh=-15;TTR up confirm=2
Cc1ccc(N(CC(=O)NC(C)(C)C)C(=O)CCC(=O)Nc2nccs2)cc1C,9.7*,HuH7 TTR inh=-11;TTR up confirm=-1
Cc1cc(C(=O)O)c(C)n1Cc1ccncc1,-1,
COc1cc2ccccc2cc1C(=O)NC1CCCC1,0,
CC(C)(C)C(=O)Nc1cc2nn(-c3ccccc3)nc2cc1Cl,-1,
C[C@H]1[C@@H](O)CC[C@@]23CCCN2C(=O)CCC[C@@H]13,1,
CCOC(=O)C1=C(O)C(=O)N(c2ccc(S(N)(=O)=O)cc2)C1c1ccc(Br)cc1 (stereo not drawn),1,
O=C(NCCc1ccccc1)OCc1cn(Cc2c(F)cccc2F)nn1,-1,
CC(=O)c1ccc(OCCCC(=O)N2CCN(S(=O)(=O)c3cccs3)CC2)cc1,-1,
CCC[C@H]1[C@@H](NC(=O)c2cccc(C(F)(F)F)c2)CC[C@@]23CCCN2C(=O)CCC[C@@H]13,3,
CCCC1CCC2(CCCN2CCOC(=S)NCc2cccc(C)c2)CC1 (stereo not drawn),5,
O=C(CCC1CCN(C(=O)c2cc(C(F)(F)F)ccc2Cl)CC1)NC1CC1,17*,HuH7 TTR inh=-17;TTR up confirm=0
O=C(Nc1ccc(Cl)cn1)c1ccc2nccnc2c1,0,
COc1cc(-c2n[nH]c(=S)n2-c2ccccc2C(F)(F)F)cc(OC)c1OC,9.9*,HuH7 TTR inh=-16;TTR up confirm=1
O=C(N/C(=C/c1cccnc1)C(=O)N1CCOCC1)c1ccccc1Cl,-1,
CCC[C@H]1[C@@H](OC(=O)NCCc2c[nH]c3ccccc23)CC[C@@]23CCCN2C(=O)CCC[C@@H]13,-1,
Cc1cccc(Cn2c(=O)c3c(nc4n3CCN4Cc3ccco3)n(C)c2=O)c1,0,
CN(C)c1nc(N(C)C)nc(N(C#N)Cc2ccc(Cl)cc2)n1,0,
Cn1c(=O)n(CCC(=O)O)c2ccccc21,-1,
COc1ccc(Cl)cc1C(=O)NNC(=O)COC(=O)c1cccs1,10*,HuH7 TTR inh=-6;TTR up confirm=-1
O=C(CC1C(=O)NCCN1Cc1ccccc1C(F)(F)F)NC1CCCCCC1 (stereo not drawn),10*,HuH7 TTR inh=-7;TTR up confirm=2
COc1ccc(S(=O)(=O)N2CCOCC2)cc1C(=O)Nc1cccc(C(=O)NC2CC2)c1,13*,HuH7 TTR inh=-8;TTR up confirm=2
COC(C(=O)Nc1ccccc1F)c1ccccc1 (stereo not drawn),15*,HuH7 TTR inh=-7;TTR up confirm=0
O=C(O)Cn1cc(C(=S)N2CCCCC2)c2ccccc21,0,
O=C(NC1CCCCC1)c1ccc(CS(=O)(=O)c2ccc(Cl)cc2)o1,1,
SMILES,TTR transcr act,others
CC(C)(O)[C@H](O)COc1c2ccoc2cc2oc(=O)ccc12,6,
COc1ccc(-c2cc(C)no2)cc1S(=O)(=O)NCc1cccc(C)c1,9.8*,HuH7 TTR inh=28*;TTR up confirm=-1
Cc1cc(C)c(/C([O-])=C(/C(=S)Nc2ccc(SC(F)F)cc2)[n+]2ccccc2)cc1C,-3,
Cc1ccc(OCc2cc(C(=O)N3CCCC3)no2)cn1,-1,
CN1C(=O)C(c2cn(C)c3ccccc23)(c2cn(C)c3ccccc23)c2cc(Br)ccc21,0,
FC(F)(F)Oc1cccc(Cn2ccc3ccc(-c4ccc5ccn(Cc6ccccc6)c5c4)cc32)c1,0,
CCCCN1CC[C@H](C)Oc2cc(Br)ccc2S1(=O)=O,7,
O=C(NCCCn1ccnc1)c1cc(C2CC2)on1,10*,HuH7 TTR inh=-2;TTR up confirm=1
Cc1ccccc1CN1CCCCC(NC(=O)c2ccc(-c3ccccc3)cc2)C1=O (stereo not drawn),-3,
CCN(C(=O)CSc1nnc(Nc2ccccc2)s1)C1CCS(=O)(=O)C1 (stereo not drawn),2,
Cc1ccc(/C=C(\C#N)C(=O)NCC2CCCO2)o1 (stereo not drawn),5,
COc1ccc(NC(=O)CSc2nnc(-c3cccnc3)s2)cc1,-1,
CC(OC(=O)c1ccccc1Oc1ccccc1)C(=O)NC1CC1 (stereo not drawn),-2,
CC1CCCN(C(=O)CNC(=O)c2ccco2)C1 (stereo not drawn),0,
COC(=O)[C@]12C[C@H](CC(=O)NCc3cccs3)C(=O)N(Cc3ccco3)C1=C[C@H](C1CCCC1)O[C@@H]2C,0,
COCCCNC(=O)C[C@H]1C[C@@]2(C(=O)OC)C(=C[C@H](C(C)C)O[C@@H]2C2CC2)N(Cc2ccc(Cl)cc2Cl)C1=O,-1,
CNC(C#Cc1ccccc1)c1ccccc1C(F)(F)F (stereo not drawn),4,
O=C1CCCN1C(=O)CSc1nnnn1-c1ccccc1,-1,
O=C(CN1CCN(Cc2ccccc2Cl)CC1)N/N=C/c1ccccn1,1,
